# Measurements reported in PubChem BioAssay AID504832 (National Center for Advancing Translational Sciences (NCATS), 2011).
# Among all 310,000 compounds or so, about 18,000 (5.8%) were called active. Where a call stands in place of a potency, no number is given. Roughly 22% stayed inconclusive and do not appear here. For the sample, actives were picked, then their nearest neighbours and some compounds at random. Unmarked numbers belong to inactive results. Calls come from the whole dose curve; as a rule, active = well fitted inhibition curve with a large enough effect; inconclusive = small, poorly fitted or top-dose-only effect, or another doubt; inactive = no such curve, though single readings can be large or run the other way.
# Experiment: Primary qHTS for delayed death inhibitors of the malarial parasite plastid, 48 hour incubation
# Conditions: P. falciparum luciferase growth in erythrocytes; series mostly up to 28.7 µM
# Description: The goal of this screen is to discover new antimalarial compounds that act by inhibiting the development of the apicoplast in the malarial parasite Plasmodium falciparum. The biochemical processes that make this organelle essential for erythrocytic stage parasites are not well understood. However, antibiotics such as azithromycin and tetracycline, which target the apicoplast translational machinery, have a potent antimalarial effect.
# We have developed a cell-based assay that measures parasite growth based on the expression of an integrated copy of a firefly luciferase reporter. To detect small molecules that cause this "delayed death" phenotype, erythrocytes infected with the luciferase-expressing parasites were incubated with compounds for either one or two generations, corresponding to 48 and 96 hours, respectively. Compounds that inhibit parasite growth in the second generation, but not the first, should be enriched in antimalarials that target the apicoplast. Growth inhibition is detected by a decrease in luciferase activity.
# Assay Provider: David Fidock and Eric Ekland, Columbia University
# Keywords: NIH Roadmap, MLPCN, MLI, MLSMR, qHTS, NCGC, qHTS, malaria, luciferase, viability
# Four microliters of culture medium (RPMI 1640 with 0.5% w/v Albumax (GIBCO), 24 mM sodium bicarbonate and 10 ug/mL gentamycin) were dispensed by a Multi-drop Combi into white solid 1536-well plates (Grenier) and 23 nL compound was added by a pin tool. Four microliters of infected erythrocytes (2% hematocrit, 0.1% parasitemia final concentration) in culture medium were dispensed and the plates incubated for 48 hours at 37 C in 5% CO2. Two microliters of luciferase detection reagent was added and luminescence was detected by a ViewLux (PerkinElmer) reader.
# Potency is the fitted concentration of half-maximal effect.
SMILES,Potency,"activity change, negative = inhibition"
CCOC(=O)N1CCN(C(c2cccnc2)c2ccc3cccnc3c2O)CC1 (centres undefined),11.7 µM (active),–
CC(OC(=O)c1ccccc1NCCO)C(=O)Nc1ccnn1C(C)C (centres undefined),inactive,–
CCCCNC(=O)Cn1nc(C)c(S(=O)(=O)N2CCOCC2)c1C,inactive,–
N#C/C=C/N1CCN(Cc2ccc3c(c2)OCO3)CC1,inactive,–
CCN(c1ccccc1)S(=O)(=O)c1cccc(C(=O)NCc2ccccc2CN2CCOCC2)c1,13.1 µM (active),–
COc1ccc(-n2c(O)c(C=NCC(c3ccco3)N3CCCC3)c3ccccc3c2=O)cc1OC (centres undefined),9.28 µM (active),–
CC(C)(C)c1ccc(C(CC(=O)O)NS(=O)(=O)Cc2ccccc2)cc1 (centres undefined),inactive,–
N#Cc1cc([N+](=O)[O-])ccc1NCC1CCCO1 (centres undefined),inactive,–
O=C(O)CCCC(=O)N1N=C(c2ccco2)CC1c1ccco1 (centres undefined),inactive,–
Nc1nc(SCc2cccc(Br)c2)n[nH]1,inactive,–
Cn1c(SCC(=O)OC2CCCCC2)nnc1-c1ccc(S(=O)(=O)N2CCCC2)cc1,2.62 µM (active),–
Cc1ccc(S(=O)(=O)n2cccc2CO)cc1,inactive,–
COc1cccc(CN(C)CC2CCCN(CCc3ccc(Cl)cc3)C2)c1OC (centres undefined),5.86 µM (active),–
CC(C)Oc1ccc(C(=O)NCC(=O)Nc2ccc3c(c2)CCC3)cc1,inactive,–
CC(NC(=O)c1cc2cc(Cl)ccc2oc1=N)c1ccccc1 (centres undefined),inactive,–
Cc1ccc2c(c1)C1CN(C)CCC1N2C(=S)Nc1ccc(Cl)cc1Cl (centres undefined),inactive,–
CCCCn1c(CCCNC(=O)CC)nc2ccccc21,inactive,–
CCN(CC)CCN(C(=O)c1ccc(S(=O)(=O)N2CCOCC2)cc1)c1nc2cc3c(cc2s1)OCCO3,inactive,–
Cc1cc(-c2ccc(S(=O)(=O)N3CCc4ccccc4C3)s2)on1,inactive,–
CCOC(=O)c1c(CN(C)C)n(-c2ccccc2)c2cc(Br)c(O)cc12,1.17 µM (active),–
CCCCc1ccc(NC(=O)NCc2cccnc2)cc1,inactive,–
COc1ccccc1NC(=O)c1cc(Cl)nc2ccccc12,inactive,–
CC1CN(S(=O)(=O)c2cccc(C(F)(F)F)c2)CN1C(=O)N1CCOCC1 (centres undefined),inactive,–
O=S(=O)(c1ccc(F)cc1)N1CCN(Cc2ccccc2C(F)(F)F)CC1,inactive,–
COc1ccc(-c2noc(CCCC(=O)NC3CCCC3)n2)cc1OC,inactive,–

SMILES,Potency,"activity change, negative = inhibition"
Cc1ccc(F)cc1NC(=O)Cc1nn(C)c(=O)c2ccccc12,inactive,–
CCc1ccccc1OCC(=O)Nc1ccc2c(c1)OCCO2,inactive,–
Cc1cc(Nc2ccc(Br)cc2F)n2ncnc2n1,inactive,–
CN(CCc1ccccn1)C(=O)c1ccc(OC2CCN(Cc3ccccn3)CC2)cc1,inactive,–
CCN1CCN(C(=O)C2CCCN(S(=O)(=O)c3ccc(OC)c(OC)c3)C2)CC1 (centres undefined),inactive,–
CCCOc1ccc(C(=O)NCCc2ccccc2)cc1,inactive,–
CC(Oc1ccc(F)cc1)C(=O)N1CCN(c2ncccn2)CC1 (centres undefined),inactive,–
Cc1cc(=O)oc2c1ccc1ccccc12,inactive,–
O=C(CN(c1cc(C(F)(F)F)ccc1Cl)S(=O)(=O)c1ccccc1)NCc1cccnc1,inactive,–
CSc1nccc(NC(=O)c2ccc(C(C)(C)C)cc2)n1,inactive,–
Cc1nc2ccc(C(=O)N/N=C/c3ccc(O)cc3)cc2[nH]1,inactive,–
Cc1ccc(-c2csc(NC(=O)c3cccs3)n2)cc1,inactive,–
C=CCN1C2CCCC1CC(NC(=S)Nc1cccc(OC)c1)C2 (centres undefined),inactive,–
CCOc1ccc2nc(N(CCN(C)C)C(=O)c3ccc4ccccc4c3)sc2c1,inactive,–
COc1ccc(N2CC(C(=O)N[C@@H](C)C(=O)N3CCCCC3)CC2=O)cc1 (some centres undefined),inactive,–
CC1(C)c2[nH]c3ccccc3c2C[C@H]2C(=O)N(N)CC(=O)N21,inactive,–
Cc1ccc(OCC(=O)NC(C)c2ccccc2)cc1C (centres undefined),inactive,–
Cn1c(Nc2ccccc2)cc(=O)n(C)c1=O,inactive,–
O=C1NC(c2ccccc2)Oc2ccccc21 (centres undefined),inactive,–
CCOC(=O)c1nnn2c3ccccc3c(=O)n(C)c12,inactive,–
Cn1nnnc1SCC(=O)N1CCN(Cc2ccccc2)CC1,inactive,–
COCCn1c(SCC(=O)Nc2ccc3c(c2)CCC3)nc2ccccc2c1=O,inactive,–
Cc1cccn2c(=O)c3cc(C(=O)NC4CCCCC4)sc3nc12,inactive,–
Cc1ccc2nc(-c3ccccn3)cc(C(=O)Nc3ccc4c(c3)OCO4)c2c1,inactive,–
O=C1Nc2cc(C(=O)N3CCN(c4ccc(F)cc4)CC3)ccc2NC1CSCc1cccc(F)c1 (centres undefined),inactive,–

SMILES,Potency,"activity change, negative = inhibition"
COC(=O)c1ccc(-c2c(-c3ccccc3)ncc3cc(OC)c(OC)cc23)cc1,inactive,–
Cc1[nH]c2ccccc2c1C(=O)COC(=O)C(C)C,inactive,–
COc1ccc(F)cc1S(=O)(=O)NCC(c1ccc2c(c1)OCO2)N1CCN(C)CC1 (centres undefined),inactive,–
CCC(NC(=O)c1cc(COc2ccc(F)c(F)c2)on1)c1ccncc1 (centres undefined),inactive,–
Cc1ccc(C(=O)c2c(NC(=O)c3ccncc3)sc3c2CCCC3)cc1,6.57 µM (active),–
OC(COc1ccccc1)Cn1cc(Br)cn1 (centres undefined),inactive,–
CCOC(=O)C1=C(CNC2CCCCC2)NC(=O)NC1c1cc(C)ccc1C (centres undefined),10.4 µM (active),–
COc1cc(/C=N\NC(=O)CNC(=O)c2cccc([N+](=O)[O-])c2)ccc1O,inactive,–
Cc1ccc2nc(SCC(=O)N3CC(C)OC(C)C3)nc(=O)n2c1 (centres undefined),inactive,–
Cc1ccc(CNC(=O)c2c(-c3ccccc3)noc2C)cc1,–,2.95% [at 0.00184 µM]
Cn1c(=O)c2c(nc(NCCNC(=O)c3ccco3)n2Cc2ccccc2F)n(C)c1=O,inactive,–
Cc1ccc(NC(=S)Nc2ccc(F)cc2)cc1,inactive,–
CC(=O)Nc1ccc(Nc2cc(C)nc(Nc3ccc(NC(C)=O)cc3)n2)cc1,1.65 µM (active),–
COc1ccc(C2C(C(=O)Nc3ccccc3OC)=C(C)Nc3nnnn32)c(OC)c1 (centres undefined),inactive,–
Cc1cc(C)c(NC(=O)C[N+](C)(C)CC(O)COc2cccc3ccccc23)c(C)c1 (centres undefined),5.22 µM (active),–
OC(COc1ccc(Br)cc1)CN1CCCC1 (centres undefined),inactive,–
COc1ccc(-c2ccc3nnc(SCC(=O)Nc4ccc(NC(C)=O)cc4)n3n2)cc1,inactive,–
CC(=O)c1cc(CN2CCC(n3nccc3NC(=O)c3ccccc3Cl)CC2)cs1,inactive,–
COc1ccc(NS(=O)(=O)c2ccc(NC(C)=O)cc2)cc1OC,inactive,–
CC1C(=O)C(C)C(c2ccc(O)cc2)NC1c1ccc(O)cc1 (centres undefined),6.57 µM (active),–
CC1CCCCC12NC(=O)N(CC(=O)Nc1ccc(S(=O)(=O)Nc3ncccn3)cc1)C2=O (centres undefined),inactive,–
Cc1ccc(C(=O)OCC(=O)N2CC(C)CC(C)C2)cc1S(=O)(=O)N1CCCCC1 (centres undefined),inactive,–
NC(=O)c1cc(S(=O)(=O)NCCCc2ccco2)cs1,inactive,–
CCOc1ccc(C(=O)Nc2cc(Cl)ccc2-n2cncn2)cc1OC,inactive,–
NC(=O)c1cc(S(=O)(=O)N2CCCC2)ccc1OCc1ccc(F)cc1,inactive,–

SMILES,Potency,"activity change, negative = inhibition"
O=[N+]([O-])c1ccc(N2CCN(c3ccc(F)cc3)CC2)cn1,inactive,–
COc1ccc(N2CCN(C(=O)c3cccs3)CC2)cc1,inactive,–
CC1CCCC(C)N1C(=O)CN1CCN(c2nc(-c3ccc(F)cc3)cs2)CC1 (centres undefined),11.7 µM (active),–
Cc1ccc(C)c2[nH]c(=O)c(CN(Cc3cccnc3)C(=S)NCc3ccco3)cc12,9.28 µM (active),–
CC1CCN(C(=O)Cn2cc(C(=O)c3ccco3)c3ccccc32)CC1,9.28 µM (active),–
O=C(Cc1ccccc1)Nc1ccc(C(=O)Nc2ccccc2C(=O)O)cc1,inactive,–
Cc1cccc(NC(=S)NC(=O)c2ccc(Br)o2)c1,inactive,–
CCS(=O)(=O)C1=NSC2=NC(=O)/C(=C\c3ccc(OS(=O)(=O)c4ccccc4)cc3)C(=N)N21,inactive,–
COCCNC(=O)C(c1ccc(C)cc1)N(C(=O)CCC(=O)Nc1ccccn1)c1cccc(C)c1 (centres undefined),inactive,–
CC(=O)c1ccccc1NC(=O)C1CC(=O)N(c2ccc3c(c2)OCCO3)C1 (centres undefined),inactive,–
O=C(NCc1cccnc1)C12CC3CC(CC(C3)C1)C2,inactive,–
Cc1cc(Cl)c2oc(C(=O)N(C)C(C)c3ccccn3)c(C)c2c1 (centres undefined),inactive,–
C/C(=N\NC(=O)Cc1ccc(Cl)cc1)c1ccccn1,1.47 µM (active),–
N#Cc1ccc(C(c2nnnn2CCc2ccccc2)N2CCCCCC2)cc1 (centres undefined),1.65 µM (active),–
O=C(CNc1cccc(S(=O)(=O)N2CCCCC2)c1)Nc1ccccc1F,inactive,–
O=C(Nc1ccc([N+](=O)[O-])cc1)OCCc1ccccn1,inactive,–
COc1ccccc1CN(C)C(=O)C1(c2ccc(Cl)cc2)CC1,inactive,–
O=[N+]([O-])c1ccccc1S(=O)(=O)Nc1cccc2cccnc12,2.33 µM (active),–
CN1c2ccc(C=O)c3c(C=O)ccc(c23)N(C)C1(C)C,11.7 µM (active),–
CN(C(=O)c1ccccc1)c1nccnc1C#N,inactive,–
COc1ccccc1C(=O)COC(=O)CSCC(=O)Nc1cc(C)on1,inactive,–
Cc1ccc(C(=O)NCC(=O)O)cc1S(=O)(=O)N1CCCCC1,inactive,–
Cc1cccc(N(C(=O)Cn2nnc(-c3ccc(C)o3)n2)C(C(=O)NC2CCCC2)c2ccncc2)c1 (centres undefined),inactive,–
CCn1ccnc1CN(C)C(=O)c1cc(COc2ccc(-n3cncn3)cc2)on1,inactive,–
